Assay results: PubChem BioAssay (NCATS)
Results filed as inconclusive are left out. Where a call stands in place of a potency, no number is given. Activity calls are given as the source filed them. The call rests on the fitted dose curve; in most records, active means well fitted curve in the direction sought with a large enough effect; inconclusive means small, poorly fitted or top-dose-only effect, or another doubt; inactive means no such curve, though single readings can be large; an effect the other way counts as inactive or inconclusive.

Biological target: Tyrosine-protein kinase Yes (Homo sapiens) (UniProt P07947)
Sequence (P07947 whole entry, looked up): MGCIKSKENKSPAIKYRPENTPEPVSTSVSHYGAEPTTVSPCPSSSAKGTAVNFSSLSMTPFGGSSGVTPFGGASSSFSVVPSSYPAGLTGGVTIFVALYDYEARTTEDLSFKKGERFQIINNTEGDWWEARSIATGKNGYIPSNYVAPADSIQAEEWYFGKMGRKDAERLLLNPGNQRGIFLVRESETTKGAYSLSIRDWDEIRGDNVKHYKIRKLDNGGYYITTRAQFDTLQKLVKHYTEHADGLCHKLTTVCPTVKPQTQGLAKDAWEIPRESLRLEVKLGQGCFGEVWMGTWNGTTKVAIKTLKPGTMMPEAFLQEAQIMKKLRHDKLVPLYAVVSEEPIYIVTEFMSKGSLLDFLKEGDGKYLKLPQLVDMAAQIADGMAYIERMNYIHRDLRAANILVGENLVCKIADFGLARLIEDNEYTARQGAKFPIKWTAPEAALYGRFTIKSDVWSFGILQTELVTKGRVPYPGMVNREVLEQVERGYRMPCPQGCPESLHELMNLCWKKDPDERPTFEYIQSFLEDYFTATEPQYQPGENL
Experiment: qHTS for small molecule inhibitors of Yes1 kinase: Primary Screen (AID 686947); further: nearly all actives have a fitted effect of over 60% in size; further: potency means the concentration at half of the fitted maximal effect
Conditions: Yes1 kinase biochemical qHTS inhibition; series mostly up to 76.9 µM
Outline: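 ADP-Glo luminescence readout; final 4 nM Yes1, 0.1 mM ATP, 0.3 mg/mL poly(E4Y), Tris pH 7.5, MgCl2, DTT, Brij-35. 20 min compound preincubation, 60 min reaction at RT. Normalized to DMSO wells with and without enzyme.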
With O=C(Nc1cccnc1)N1CCC(Cc2cccc(Oc3ccc(C(F)(F)F)cn3)c2)CC1 the Potency was “inactive”.
In the case of CNC(=O)c1ccc(C)c(-n2c(C)cc(OCc3ccc(F)cc3F)c(Br)c2=O)c1, the Potency is reported as “inactive”.
With COCCNCCCn1c(C(=O)CF)c(-c2ccc(C)cc2)c2c(N)ncnc21 the Potency was “inactive”.
In the case of CN([C@@H](Cc1ccc(OS(=O)(=O)c2cccc3cnccc23)cc1)C(=O)N1CCN(c2ccccc2)CC1)S(=O)(=O)c1cccc2cnccc12, the Potency is reported as “inactive”.
In the case of CC[C@@H](C)[C@H](NC(=O)[C@H](CC1CCCCC1)NC(=O)c1ccno1)C(=O)N1CCC2(CCc3ccccc32)CC1, the Potency is reported as “inactive”.
With COc1nc(-c2ccc3c(c2)OCO3)n(-c2ccc(NC(=O)CSc3ccccc3)cc2)n1 the Potency was “inactive”.
For C[C@]1(c2nc3c(C(N)=O)cccc3[nH]2)CCCN1, the Potency was “inactive”.
With COc1ccccc1[C@H](c1cccc2ccccc12)[C@@](C)(C#N)C(=O)N1CCC(c2cccc(C(F)(F)F)c2)CC1 the Potency was “inactive”.
With COc1ccc(-c2oc3cc(OC)ccc3c2C(=O)c2ccc(C#N)cc2)cc1 the Potency was “inactive”.
For Cc1cc(Nc2nc(N[C@@H](C)c3ncc(F)cn3)ncc2Cl)n[nH]1, the Potency was 772 nM (active).
For C/C(=C\C(=O)Nc1ccccc1C(=O)O)c1ccc2ccccc2c1, the Potency was “inactive”.
With Cn1cnc2c(F)c(Nc3ccc(Br)cc3Cl)c(C(=O)NOCCO)cc21 the Potency was “inactive”.
For CCOC(=O)C1=C[C@@]2(CC)CCCN3CCc4c(n1c1ccccc41)[C@H]32, the Potency was “inactive”.
In the case of CCCc1nc2c(C)cc(-c3nc4ccccc4n3C)cc2n1Cc1ccc(-c2ccccc2C(=O)O)cc1, the Potency is reported as “inactive”.
For NC(=O)c1ccc(-c2nc(-c3ccc4c(c3)OCCO4)c(-c3ccccn3)[nH]2)cc1, the Potency was “inactive”.
In the case of CCCS(=O)(=O)Nc1ccc(F)c(C(=O)c2c[nH]c3ncc(Cl)cc23)c1F, the Potency is reported as 173 nM (active).
In the case of CS(=O)(=O)Oc1ccc2c(NC(N)=O)c(C(=O)c3ccc(Cl)cc3Cl)oc2c1, the Potency is reported as “inactive”.
With Cc1c(CN2CCN(C(=O)C(C)C)CC2)sc2c(N3CCOCC3)nc(-c3cnc(N)nc3)nc12 the Potency was 244 nM (active).
For CN(C)c1ccc(Nc2nc(N)n(C(=O)c3c(F)cccc3F)n2)cc1, the Potency was 772 nM (active).
With Fc1ccc(Cl)cc1-c1nc(Nc2ccncc2)c2nccnc2n1 the Potency was “inactive”.
In the case of CN(C(=O)c1ccc(F)cc1C(F)(F)F)C1CCN(c2nnc(-c3ccnn3C)c3ccccc23)CC1, the Potency is reported as “inactive”.
With CS(=O)(=O)c1cccc(CNc2nc(Nc3ccc4c(c3)CCC(=O)N4)ncc2C(F)(F)F)c1 the Potency was 972 nM (active).
In the case of CC(C)OC(=O)C1=CN(C(=O)c2ccc(F)c(F)c2)CC(C)(C)c2c1[nH]c1ccccc21, the Potency is reported as “inactive”.
In the case of CC(C)(N)C(=O)N[C@H](COCc1ccccc1)C(=O)N1CCC2(CC1)CN(S(C)(=O)=O)c1ccccc12, the Potency is reported as “inactive”.
In the case of COc1ccc(CC2=NN3C([C@@H](CCc4ccccc4)[C@@H](C)O)=NC(C)C3C(=O)N2)cc1OC (some centres not stated), the Potency is reported as “inactive”.
In the case of Cc1cc(C=c2sc3nc4ccccc4n3c2=O)c(C)n1-c1ccccc1, the Potency is reported as “inactive”.
With CS(=O)(=O)c1ccc(C(=O)Nc2ccc(Cl)c(-c3ccccn3)c2)c(Cl)c1 the Potency was “inactive”.
With COc1cc2c(cc1OC)CN(CCc1ccc(NC(=O)c3cccc4c(=O)c5cccc(OC)c5[nH]c34)cc1)CC2 the Potency was “inactive”.
In the case of N#Cc1ccc(C(c2ccc(C#N)cc2)n2cncn2)cc1, the Potency is reported as “inactive”.
With COc1cc2nccc(Oc3ccc(NC(=O)NC4CC4)c(Cl)c3)c2cc1C(N)=O the Potency was 3450 nM (active).
In the case of O=C1CCCC2=C1C(c1[nH]ncc1Cl)N=C(Nc1nc3ccccc3o1)N2 (configuration not stated), the Potency is reported as “inactive”.
With O=c1ncn2nc(Sc3ccc(F)cc3F)ccc2c1-c1c(Cl)cccc1Cl the Potency was “inactive”.
For CN(C)C(=O)c1ccc(S(=O)(=O)c2ccc(NC(=O)[C@@](C)(O)C(F)(F)F)c(Cl)c2)cc1, the Potency was “inactive”.
For O=C(C=Cc1ccc(/C=C/C(=O)Nc2ccc(C3=NCCN3)cc2)cc1)Nc1ccc(C2=NCCN2)cc1, the Potency was “inactive”.
In the case of Cc1ccccc1C(C(=O)NC1CCCC1)N(C(=O)Cn1cnc2ccccc21)c1cccc(F)c1 (configuration not stated), the Potency is reported as “inactive”.
With Cc1cccc(-c2nn(C(=S)Nc3ccccc3)cc2-c2ccnc3ccccc23)n1 the Potency was 2440 nM (active).

Test system: not listed separately
Experiment: qHTS for small molecule inhibitors of Yes1 kinase: Counter Assay (AID 686950);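 further: no kinase present so only ADP-Glo detection of a fixed ADP amount is tested; luminescence from ADP-Glo reporting ADP in a fixed ATP and ADP mixture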
Conditions: series mostly up to 76.9 µM
Outline: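 Luminescence read-out from ADP-Glo quantifies a fixed ADP amount (0.02 mM ADP with 0.08 mM ATP) after 60 min at room temperature; signal is normalized between DMSO wells with ATP/ADP and with 0.1 mM ATP alone.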
In the case of O=C(Nc1cccnc1)N1CCC(Cc2cccc(Oc3ccc(C(F)(F)F)cn3)c2)CC1, the outcome is reported as “inactive”.
In the case of CNC(=O)c1ccc(C)c(-n2c(C)cc(OCc3ccc(F)cc3F)c(Br)c2=O)c1, the outcome is reported as “inactive”.
For COCCNCCCn1c(C(=O)CF)c(-c2ccc(C)cc2)c2c(N)ncnc21, the outcome was “inactive”.
For CN([C@@H](Cc1ccc(OS(=O)(=O)c2cccc3cnccc23)cc1)C(=O)N1CCN(c2ccccc2)CC1)S(=O)(=O)c1cccc2cnccc12, the outcome was “inactive”.
For CC[C@@H](C)[C@H](NC(=O)[C@H](CC1CCCCC1)NC(=O)c1ccno1)C(=O)N1CCC2(CCc3ccccc32)CC1, the outcome was “inactive”.
With COc1nc(-c2ccc3c(c2)OCO3)n(-c2ccc(NC(=O)CSc3ccccc3)cc2)n1 the outcome was “inactive”.
In the case of C[C@]1(c2nc3c(C(N)=O)cccc3[nH]2)CCCN1, the outcome is reported as “inactive”.
In the case of COc1ccccc1[C@H](c1cccc2ccccc12)[C@@](C)(C#N)C(=O)N1CCC(c2cccc(C(F)(F)F)c2)CC1, the outcome is reported as “inactive”.
In the case of COc1ccc(-c2oc3cc(OC)ccc3c2C(=O)c2ccc(C#N)cc2)cc1, the outcome is reported as “inactive”.
For Cc1cc(Nc2nc(N[C@@H](C)c3ncc(F)cn3)ncc2Cl)n[nH]1, the outcome was “inactive”.
With C/C(=C\C(=O)Nc1ccccc1C(=O)O)c1ccc2ccccc2c1 the outcome was “inactive”.
For Cn1cnc2c(F)c(Nc3ccc(Br)cc3Cl)c(C(=O)NOCCO)cc21, the outcome was “inactive”.
For CCOC(=O)C1=C[C@@]2(CC)CCCN3CCc4c(n1c1ccccc41)[C@H]32, the outcome was “inactive”.
In the case of CCCc1nc2c(C)cc(-c3nc4ccccc4n3C)cc2n1Cc1ccc(-c2ccccc2C(=O)O)cc1, the outcome is reported as “inactive”.
For NC(=O)c1ccc(-c2nc(-c3ccc4c(c3)OCCO4)c(-c3ccccn3)[nH]2)cc1, the outcome was “inactive”.
With CCCS(=O)(=O)Nc1ccc(F)c(C(=O)c2c[nH]c3ncc(Cl)cc23)c1F the outcome was “inactive”.
For CS(=O)(=O)Oc1ccc2c(NC(N)=O)c(C(=O)c3ccc(Cl)cc3Cl)oc2c1, the outcome was “inactive”.
In the case of Cc1c(CN2CCN(C(=O)C(C)C)CC2)sc2c(N3CCOCC3)nc(-c3cnc(N)nc3)nc12, the outcome is reported as “inactive”.
With CN(C)c1ccc(Nc2nc(N)n(C(=O)c3c(F)cccc3F)n2)cc1 the outcome was “inactive”.
With Fc1ccc(Cl)cc1-c1nc(Nc2ccncc2)c2nccnc2n1 the outcome was “inactive”.
For CN(C(=O)c1ccc(F)cc1C(F)(F)F)C1CCN(c2nnc(-c3ccnn3C)c3ccccc23)CC1, the outcome was “inactive”.
With CS(=O)(=O)c1cccc(CNc2nc(Nc3ccc4c(c3)CCC(=O)N4)ncc2C(F)(F)F)c1 the outcome was “inactive”.
For CC(C)OC(=O)C1=CN(C(=O)c2ccc(F)c(F)c2)CC(C)(C)c2c1[nH]c1ccccc21, the outcome was “inactive”.
With CC(C)(N)C(=O)N[C@H](COCc1ccccc1)C(=O)N1CCC2(CC1)CN(S(C)(=O)=O)c1ccccc12 the outcome was “inactive”.
With COc1ccc(CC2=NN3C([C@@H](CCc4ccccc4)[C@@H](C)O)=NC(C)C3C(=O)N2)cc1OC (some centres not stated) the outcome was “inactive”.
For Cc1cc(C=c2sc3nc4ccccc4n3c2=O)c(C)n1-c1ccccc1, the outcome was “inactive”.
With CS(=O)(=O)c1ccc(C(=O)Nc2ccc(Cl)c(-c3ccccn3)c2)c(Cl)c1 the outcome was “inactive”.
For COc1cc2c(cc1OC)CN(CCc1ccc(NC(=O)c3cccc4c(=O)c5cccc(OC)c5[nH]c34)cc1)CC2, the outcome was “inactive”.
With N#Cc1ccc(C(c2ccc(C#N)cc2)n2cncn2)cc1 the outcome was “inactive”.
With COc1cc2nccc(Oc3ccc(NC(=O)NC4CC4)c(Cl)c3)c2cc1C(N)=O the outcome was “inactive”.
In the case of O=C1CCCC2=C1C(c1[nH]ncc1Cl)N=C(Nc1nc3ccccc3o1)N2 (configuration not stated), the outcome is reported as “inactive”.
In the case of O=c1ncn2nc(Sc3ccc(F)cc3F)ccc2c1-c1c(Cl)cccc1Cl, the outcome is reported as “inactive”.
In the case of CN(C)C(=O)c1ccc(S(=O)(=O)c2ccc(NC(=O)[C@@](C)(O)C(F)(F)F)c(Cl)c2)cc1, the outcome is reported as “inactive”.
For O=C(C=Cc1ccc(/C=C/C(=O)Nc2ccc(C3=NCCN3)cc2)cc1)Nc1ccc(C2=NCCN2)cc1, the outcome was “inactive”.
For Cc1ccccc1C(C(=O)NC1CCCC1)N(C(=O)Cn1cnc2ccccc21)c1cccc(F)c1 (configuration not stated), the outcome was “inactive”.
For Cc1cccc(-c2nn(C(=S)Nc3ccccc3)cc2-c2ccnc3ccccc23)n1, the outcome was “inactive”.
